Screening results: PubChem, National Center for Advancing Translational Sciences (NCATS)
Most compounds without a hit are left out; they make up all but 19% or so of the library.
S-ASM inh: Inhibitors of Secretory Acid Sphingomyelinase (S-ASM): qHTS; Sphingomyelin phosphodiesterase (Homo sapiens), P17405; placental ASM, HMU-PC fluorogenic substrate, 60 min; Potency, µM (series often up to 57.5 µM), inactives show at the top dose activity change, negative = inhibition, usual class: inhibitors; 0.006% of 340,000 active; AID 504937, 2011; also: potency is read from the fitted curve at half-maximal effect
Target sequence (P17405 47-631 limits assumed): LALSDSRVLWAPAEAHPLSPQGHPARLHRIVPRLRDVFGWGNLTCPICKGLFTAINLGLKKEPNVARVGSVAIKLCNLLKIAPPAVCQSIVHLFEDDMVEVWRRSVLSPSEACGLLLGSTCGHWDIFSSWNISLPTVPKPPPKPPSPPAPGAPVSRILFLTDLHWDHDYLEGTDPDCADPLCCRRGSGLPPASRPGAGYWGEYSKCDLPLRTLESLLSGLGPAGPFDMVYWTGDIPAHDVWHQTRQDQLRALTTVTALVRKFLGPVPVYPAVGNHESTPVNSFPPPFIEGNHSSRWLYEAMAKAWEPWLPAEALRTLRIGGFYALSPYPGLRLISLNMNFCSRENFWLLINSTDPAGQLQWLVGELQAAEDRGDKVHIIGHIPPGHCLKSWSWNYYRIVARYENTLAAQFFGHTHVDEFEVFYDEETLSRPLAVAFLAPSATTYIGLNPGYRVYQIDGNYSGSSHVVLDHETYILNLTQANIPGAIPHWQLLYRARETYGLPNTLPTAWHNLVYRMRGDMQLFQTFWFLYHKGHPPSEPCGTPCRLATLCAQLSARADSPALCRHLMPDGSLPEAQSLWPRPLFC
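Steps: dispense placental human ASM, pin compound, wait 10 min at room temperature, add HMU-PC0 substrate at 9 uM final, incubate 60 min at 37 °C, add stop solution raising pH to 10, read fluorescence.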
TGFb inhibitor: qHTS for Inhibitors of TGF-b | Potency, µM (series often up to 46.1 µM), inactives show top-dose activity, negative = inhibition, hits mostly inhibitors | HepG2 CAGA-GFP TGF-b/SMAD3 reporter, GFP fluorescence, 18 h; TGF-beta stimulated, 500 pg/mL final | 1.2% of 410,000 active; also: potency is read from the fitted curve at half-maximal effect; % is scaled to controls: 0 for no effect and ±100 for the full control effect; nearly all actives have a fitted effect of over 65% in size
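HEPG2 CAGA-GFP reporter cells (1000/well, DMEM with 1% FBS) received compounds, then recombinant TGF-beta at 500 pg/mL final for 18 hours at 37 degrees C. Per-cell GFP summed per well was normalised to unstimulated and stimulated DMSO controls before curve fitting.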
HepG2 tox: qHTS for Inhibitors of TGF-b: Cytotox Counterscreen; HepG2 CAGA-GFP viability, ATP luminescence, 18 h; Potency, µM (titrated, usually from 46.1 µM), for inactives: at the highest dose activity change, negative = cytotoxicity, usual class: cytotoxic; 0.76% of 410,000 active; AID 588856, 2011; also: potency is read from the fitted curve at half-maximal effect
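CellTiter-Glo luminescence gave cytotoxicity after 18 hours at 37 degrees C. The cells were HepG2 CAGA-GFP in 1% FBS DMEM, stimulated with 500 pg/mL TGF-beta after compound addition. %Activity was normalised to no-cell wells (complete cell-killing) and DMSO (no toxicity), and curves were fitted and classified.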
IL1B secr inh: qHTS for Inhibitors of Inflammasome Signaling: IL-1-beta AlphaLISA Primary Screen; activity change, % at 57.5 µM; THP-1 LPS/ATP IL-1B secretion, AlphaLISA, 16 h; active compounds read low; AID 743279, 2014; 4.7% of 360,000 active; in the data active = activity change below about -50%; inconclusive = mostly about -30% to -49%; also: % is scaled to controls: 0 for no effect and ±100 for the full control effect
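Secreted IL-1B measured by AlphaLISA bead assay after 16 h compound exposure of THP-1 cells; compounds (final up to 57.5 uM) added 1 h before LPS (250 ng/mL) and ATP (1.25 mM) stimulation; lower signal means less secretion.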
DT40 TDP1 CPT: qHTS for Inhibitors of human tyrosyl-DNA phosphodiesterase 1 (TDP1): qHTS in cells in presence of CPT. AID 686979, 2013. 12% of 420,000 active. Potency, µM (titrated, usually from 46.2 µM), for the others: at the highest dose activity change, negative = growth inhibition, hits mostly inhibitors. chicken DT40 Tdp1-/-;hTDP1 cells + 20 nM CPT, ATP luminescence, 48 h; also: potency is read from the fitted curve at half-maximal effect; % is scaled to controls: 0 for no effect and ±100 for the full control effect; nearly all actives have a fitted effect of over 55% in size
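Chicken DT40 Tdp1-/- cells stably complemented with human TDP1 were seeded at 400 cells/well in medium containing 20 nM camptothecin, exposed to pin-transferred compounds, and grown at 37 °C for at least 48 hr. Viability was read as ATP luminescence.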
DT40 TDP1 no CPT: qHTS for Inhibitors of human tyrosyl-DNA phosphodiesterase 1 (TDP1): qHTS in cells in absence of CPT | DT40 Tdp1-/- hTDP1 cells, no CPT, ATP luminescence, 48 h | Potency, µM (doses to about 46.2 µM), for inactives: at the top dose activity change, negative = growth inhibition, usual class: inhibitors | 15% of 420,000 active | AID 686978, 2013; also: potency is read from the fitted curve at half-maximal effect; % is scaled to controls: 0 for no effect and ±100 for the full control effect; nearly all actives have a fitted effect of over 55% in size
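Growth of hTDP1-complemented DT40 Tdp1-knockout cells is measured by ATP luminescence after at least 48 hr compound exposure at 37 °C, with DMSO substituting for the 20 nM CPT used in the parallel screen.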
* marks the source's active call; other numbers are inactive results; ? = inconclusive; · = no result given; ! = not confirmed by another sample. Unless noted, calls follow the shape of the dose curve; as a rule, active = well fitted curve in the direction sought with a large enough effect; inconclusive = small, poorly fitted or top-dose-only effect, or another doubt; inactive = no such curve, though single readings can be large; an effect the other way counts as inactive or inconclusive.

SMILES | S-ASM inh | TGFb inhibitor | HepG2 tox | IL1B secr inh | DT40 TDP1 CPT | DT40 TDP1 no CPT
CC1=NN(C(N)=S)C(=O)C1N=Nc1ccc(S(N)(=O)=O)cc1 (configuration not stated) | -3% | -1% | -15% | 0 | -8% | -9%
CC(C)C[C@H](NC(=O)c1[nH]cnc1C(=O)N[C@@H](Cc1ccccc1)C(=O)OC(C)(C)C)C(=O)OC(C)(C)C | -8% | 11µM* | -31% | -50* | 16µM* | ?
N#CC1=C(N)Oc2c(ccc3cccnc23)C1c1ccccc1 (configuration not stated) | -2% | ? | -35% | 74 | 5.2µM* | 4.1µM*
CCC(=O)N1c2ccc(S(=O)(=O)CCC(=O)NCc3cccc(OC)c3)cc2CC1C (configuration not stated) | · | 34% | -10% | · | -9% | -22%
O=C(c1ccc(N2CCCCC2)c([N+](=O)[O-])c1)N(Cc1ccccc1)c1ccccn1 | -10% | -5% | -8% | ? | 16µM* | 18µM*
Cc1ccc(CNC(=O)Cn2ncc3c(C)n(Cc4ccc(Cl)cc4)c(C)c3c2=O)cc1 | · | -4% | -65% | · | ? | ?
CCOC(=O)N1C(=O)[C@](CC)(c2ccccc2)N1C(=O)OCC | 2% | ? | -26% | -98* | 8.2µM* | ?
Cc1ccc(S(=O)(=O)N(C)C)cc1NC(=O)c1cc(-c2ccco2)nc2ccccc12 | 160% | 22% | 6% | 14 | 13µM* | 18µM*
CCOc1ccccc1NC(=O)c1nnn(CC(=O)Nc2cc(C)cc(C)c2)c1N | -2% | 0% | -3% | 32 | -16% | 1%
COCC(C)NC(=O)CCS(=O)(=O)c1nc(-c2ccc(OC)cc2)cc(C(F)(F)F)n1 (configuration not stated) | 4% | 11µM* | -110% | -102* | 4.1µM* | 4.6µM*
Oc1ccc(-c2n[nH]c(C(F)(F)F)c2-c2ccccc2)c(O)c1 | -14% | ? | -14% | -78* | 1.8µM* | 1.6µM*
CCCCn1nc(C(=O)NCC(=O)Nc2c(C)cccc2C)c2ccccc2c1=O | -4% | ? | -3% | -14 | ? | ?
CCc1ccc(NC(=O)CSC2=Nc3ccccc3C3=NC(CCC(=O)NCc4ccccc4)C(=O)N23)cc1 (configuration not stated) | · | -7% | -12% | · | ? | 23µM*
c1ccc(Cn2nnnc2C(c2cccs2)N2CCSCC2)cc1 (configuration not stated) | 3% | 3% | 1% | -16 | -9% | -9%
CCOc1cc(CNc2ccc(N3CCCCC3)cc2)cc(Br)c1OCC(=O)NC(C)(C)C | -4% | ? | -35% | -86* | ? | 16µM*
CC1CCCCC1NS(=O)(=O)c1ccc2c(c1)CCC(=O)N2 (configuration not stated) | 0% | -1% | 3% | 30 | 13% | 2%
Cc1nn(-c2ccccc2)c(-n2cccc2)c1C(=O)NCCCN1CCN(c2ccccc2F)CC1 | · | ? | -32% | · | 16µM* | 18µM*
CCn1c2ccccc2nc2cc3c(cc21)c(Cl)c(=O)c1ccccc13 | · | 18µM* | -119% | 26 | 8.2µM* | 5.8µM*
Cc1ccc2cc(CN(Cc3ccc4c(c3)OCO4)Cc3nnnn3Cc3ccco3)c(=O)[nH]c2c1 | -4% | -24% | 6% | -53* | 16µM* | ?
CC[C@]1(C(=O)OC)[C@H]2C(=O)N(Cc3ccccc3)C(=O)[C@H]2[C@H]2CN(C)C(=NC)N21 | 0% | 11% | 5% | 32 | 15% | -5%
Cc1nn2c(-c3ccco3)nnc2c2ccccc12 | -2% | -18% | -14% | -9 | ? | 21µM*
Cc1ccc(S(=O)(=O)N(C)CC(=O)OCC(=O)NCCN2C(=O)CSC2=O)cc1 | 2% | -2% | 0% | 2 | -13% | 1%
CS(=O)(=O)c1ccccc1-c1nc(-c2cc(C(F)(F)F)cc(C(F)(F)F)c2)no1 | -1% | 4% | 3% | 8 | ? | -4%
O=C(NCC1CCCO1)c1ccc2c(=O)n(Cc3cccc(Br)c3)c(=S)[nH]c2c1 (configuration not stated) | 5% | ? | -32% | 10 | ? | -29%
N=C1C(c2nc(-c3ccc(Cl)cc3)cs2)=C(O)CN1CCCN1CCOCC1 | -22% | -5% | -43% | ? | 26µM* | 26µM*
SMILES | S-ASM inh | TGFb inhibitor | HepG2 tox | IL1B secr inh | DT40 TDP1 CPT | DT40 TDP1 no CPT
CCc1nc2ccc(C(=O)NC3CCN(Cc4ccccc4)CC3)cn2c1N(C)Cc1ccc(N(C)C)cc1 | · | -6% | -38% | 0 | ? | ?
C[C@@H]1CCCCO[C@@H](CN(C)C(=O)Cc2ccccc2)[C@@H](C)CN([C@H](C)CO)C(=O)c2cc(NC(=O)C3CCCCC3)ccc2O1 | · | 7% | 1% | -21 | ? | -6%
Cc1ccc(C)c(N2CCN(C(=O)c3ccc(N4CCOCC4)c([N+](=O)[O-])c3)CC2)c1 | -20% | -22% | -38% | -51* | ? | 16µM*
CCC1=NN(C(=O)Cc2ccc([N+](=O)[O-])cc2)C(O)(C(F)(F)F)C1 (configuration not stated) | 1% | 8% | -2% | 0 | -6% | ?
COc1ccc(CCCNC(=O)C2(C)Cc3c(-c4ccc(NC(C)=O)cc4)ccnc3O2)cc1 (configuration not stated) | · | -2% | -55% | ? | 23µM* | 26µM*
C[C@@H]1CC[C@@]2(O[C@@H](CCO)C[C@@H](O)[C@@H]2O)O1 | -4% | -6% | -8% | 24 | 15% | -2%
O=C(O)c1cc(S(=O)(=O)N2CCCCC2)ccc1N1CCOCC1 | 5% | 7% | -2% | 1 | -1% | 0%
Cc1ccc(C)c(NC(=O)CN(C)S(=O)(=O)c2ccc3c(c2)CCC(=O)N3)c1 | · | -18% | 0% | · | -10% | -27%
O=C(CCC1N=C2c3ccccc3N=C(SCc3ccccc3F)N2C1=O)NCc1ccccc1 (configuration not stated) | · | 15% | -2% | · | ? | 18µM*
O=C(O)CC(NS(=O)(=O)c1ccc(Br)s1)c1ccccc1 (configuration not stated) | · | 18% | 5% | · | -15% | -6%
Cc1cc2c(=O)n(C)c(SCC(=O)Nc3ccc(F)cc3)nc2s1 | -5% | -4% | -10% | 4 | -23% | -12%
N#C/C(=C/c1ccc(N2CCCCCC2)o1)c1ccc(F)cc1 | -4% | 29% | -28% | -70* | 5.2µM* | 4.6µM*
